# GPR151 ag – activators of human GPR151, primary screen, cell-based, PathHunter beta-arrestin, luminescence | PathHunter beta-arrestin GPR151 cells | G-protein coupled receptor 151 (Homo sapiens), Q8TDV0 | actives 1% (n = 650,000) | activation, % at 11.2 µM; in the data active = activation above about 4.9%;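 note: 0% = median of compound wells and 100% = cells with positive control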
# MITF inh – MITF inhibitors, primary screen, biochemical, AlphaScreen, human | AID 1259374, 2018 | inhibition, % at 2.6 µM | AlphaScreen MITF homodimerization, bead proximity signal | Microphthalmia-associated transcription factor (Homo sapiens), O75030 | actives 0.91% (n = 650,000); in the data active = inhibition above about 50%;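 note: 0% = vehicle wells with protein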
# Target sequence (O75030 whole entry, looked up): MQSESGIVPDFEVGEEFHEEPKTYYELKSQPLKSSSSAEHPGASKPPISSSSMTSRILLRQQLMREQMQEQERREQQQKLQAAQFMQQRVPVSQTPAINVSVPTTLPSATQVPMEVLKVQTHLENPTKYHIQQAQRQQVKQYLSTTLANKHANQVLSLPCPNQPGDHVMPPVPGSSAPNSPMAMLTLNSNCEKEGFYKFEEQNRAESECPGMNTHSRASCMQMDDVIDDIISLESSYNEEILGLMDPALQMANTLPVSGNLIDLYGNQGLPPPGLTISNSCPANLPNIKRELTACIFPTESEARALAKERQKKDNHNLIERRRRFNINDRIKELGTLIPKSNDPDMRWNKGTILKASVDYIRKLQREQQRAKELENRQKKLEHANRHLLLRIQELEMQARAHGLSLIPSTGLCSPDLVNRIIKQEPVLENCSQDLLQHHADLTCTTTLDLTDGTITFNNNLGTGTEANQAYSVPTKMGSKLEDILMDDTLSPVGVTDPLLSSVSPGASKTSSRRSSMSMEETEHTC
# FBW7 activator – FBW7 E3 ligase activators, primary screen, biochemical, AlphaScreen, human; normalized activity (activation), % at 26.1 µM; actives 0.13% (n = 650,000); AID 1259310, 2017; F-box/WD repeat-containing protein 7 (Homo sapiens), Q969H0; AlphaScreen FBW7–phospho-cyclin E peptide binding, activator screen; in the data active = normalized activity above about 1.9%;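 note: purified mutant Fbw7 with reduced substrate affinity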
# TEAD-YAP inh – TEAD-YAP interaction inhibition, primary screen, TEAD-YAP interaction inhibitor project, luminescence, HEK-TIYL cells. TEAD-Gal4/YAP UAS-luciferase luminescence. inhibition, % at 9.12 µM. actives 1.4% (n = 640,000); in the data active = inhibition above about 32%;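 note: 0% = median of test compound wells and 100% = reference inhibitor wells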
# MITF confirm – MITF inhibitors, retest of hits, confirmation, biochemical, AlphaScreen, triplicate | shares compounds with MITF inh | AlphaScreen MITF homodimerization, biotin/His-MITF beads | inhibition, % at 2.6 µM | actives 16% (n = 4,700);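 active = inhibition above a cutoff derived from the DMSO control wells, cut at about 28% in these data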;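 note: 0% = MITF dimer wells with DMSO only; inhibitors lower the bead chemiluminescence by keeping MITF from dimerizing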
# AS interf DR – AlphaScreen optical interference compounds, dose response, counter-screen, biochemical, HTS; shares compounds with MITF inh; AlphaScreen optical interference counterscreen, cell-free; IC50, µM; actives 6% (n = 480); AID 1259373, 2018; call rule not given here
# AlphaScreen intf2 – AlphaScreen optical interference compounds, counter-screen for MITF inhibitor project, biochemical, triplicate; shares compounds with MITF inh; LysRS AlphaScreen counterscreen, signal interference; inhibition, % at 2.6 µM; actives 7.6% (n = 4,700);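 active = inhibition above a cutoff derived from the DMSO control wells, cut at about 30% in these data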
# * hit, by the source's call; / = no result given; ! = not confirmed by another sample. Most compounds without a hit are left out; they make up all but 3.5% or so of the library.
SMILES,GPR151 ag,MITF inh,FBW7 activator,TEAD-YAP inh,MITF confirm,AlphaScreen intf2,others
CC(=O)Nc1ccc(N=Cc2c(C)[nH]n(-c3ccc(C)cc3C)c2=O)c([N+](=O)[O-])c1,0,3,0,-8,/,/,
COc1ccc(CC(=O)Nc2ncc3ccc(-c4cn[nH]c4)cc3c2C#N)cc1,-3,0,0,27,/,/,
COc1ccc(C(=O)N2CCN(Cc3ccccc3F)CC2)cc1,-1,62*,0,-1,-10,-4,
CC1CN(Cc2ccccc2Br)CC(C)O1 (centres undefined),-1,67*,0,0,1,4,
c1ccc(-n2cnc3c(Nc4ccc(N5CCOCC5)cc4)nc(-c4ccc(N5CCOCC5)nc4)nc32)cc1,0,3,0,2,/,/,
CS(=O)(=O)N1CCN(C2CCC(c3ccccc3)CC2)CC1 (centres undefined),-2,5,0,14,/,/,
O=C(CNCCN1CCOCC1)Nc1ccc(N2CCCCC2)cc1,0,93*,0,1,-16,-5,
CC(C)N(CCNc1nc(-c2cccs2)nc2c1ncn2-c1ccsc1)C(C)C,-2,5,0,17,/,/,
CCS(=O)(=O)N1CCN(Cc2cccc(Cl)c2)CC1,2,59*,0,-9,9,13,
CC(=O)c1ccc(C(=O)N(CCCN(C)C)c2nc3cc4c(cc3s2)OCCO4)cc1,3,2,0,-6,/,/,
O=C(NCCOc1ccccc1)c1cccc(Nc2ccncn2)c1,1,81*,0,-55,-1,3,
CCCCNc1nc(-c2cc(OC)ccc2OC)cs1,-1,59*,0,3,8,11,
COc1cccc(CN2CCN(Cc3cc(OC)c(OC)c(OC)c3)CC2)c1OC,-1,62*,0,4,-12,-2,
CC(=O)N1CCC(=NNc2nc3ccccc3[nH]2)CC1,1,82*,0,-26,30*,50*,
CCSc1nnc(NC(=O)c2c(-c3c(F)cccc3Cl)noc2C)s1,1,2,0,10,/,/,
Cc1ccc(NC(=O)CC2SC(N)=NC2=O)cc1 (centres undefined),1,6,0,-7,/,/,
COc1cccc(C(=O)N2CCN(Cc3ccccc3F)CC2)c1,-1,58*,1,3,13,9,
CC(C)(C)C(=O)Oc1ccc2c(c1)O/C(=C\c1ccncc1)C2=O,0,6,0,4,/,/,
COc1ccc(N(C(=O)COc2ccc(Br)cc2)S(=O)(=O)c2ccc(C)cc2)cc1,0,62*,1,-13,-2,12,
CCOC(=O)C1=C(C)N=c2s/c(=C\c3cc(Cl)c(OC)c(OC)c3)c(=O)n2C1c1ccc(OCC)cc1 (centres undefined),0,51*,0,-2,-9,-7,
COc1ccc(OC)c(NC2CCCCC2OC)c1 (centres undefined),0,82*,0,21,16,24,
Fc1ccccc1N1CCN(C2CCN(Cc3cccnc3)CC2)CC1,-1,82*,0,5,9,7,
Clc1cccc(CN2CCN(Cc3cccnc3)CC2)c1,0,85*,0,7,8,17,
Fc1ccc(CNc2nccn3c(-c4cccc5cccnc45)cnc23)cc1,1,-21,0,9,/,/,
COCCNC(=O)c1c(C)nc2cc(C)ccn12,0,15,0,2,/,/,
SMILES,GPR151 ag,MITF inh,FBW7 activator,TEAD-YAP inh,MITF confirm,AlphaScreen intf2,others
Nn1cnn2c(SCc3ccc(Cl)cc3)nnc12,1,15,1,-1,/,/,
Cc1ccc(CN2CCN(c3ccc([N+](=O)[O-])cc3)CC2)s1,0,70*,1,2,-3,3,
N#Cc1c(-c2ccc3c(c2)OCO3)c(C#N)c2sc3ccccc3n2c1=O,-1,6,0,-27,/,/,
CCOc1ccccc1CNCc1ccc(OC)cc1,2,4,0,-5,/,/,
COc1ccc(CN2CCN(Cc3ccccc3C(F)(F)F)CC2)c(OC)c1OC,-1,59*,0,3,5,16,
Cc1ccn2c(NCC3CCCO3)c(-c3ccc(O)cc3O)nc2c1 (centres undefined),-1,89*,0,-3,84*,6,AS interf DR=>6.5
FC(F)(F)c1cccc(CNc2cc(-c3csc4ccccc34)ncn2)c1,3,62*,0,-3,-3,0,
O=C(Cc1cccc2ccccc12)Nc1nnc(-c2ccncc2)o1,0,71*,0,2,52*,98*,
Cc1ccccc1OCC(=O)Nc1nc(-c2ccccc2)cs1,0,-1,0,-12,/,/,
Cc1ccc(NC(=O)c2ccc([N+](=O)[O-])cc2Cl)c(C)c1,-1,3,0,-31,/,/,
CCOC(=O)c1nnn(-c2nonc2N)c1CN1CCCC1,0,13,1,7,/,/,
CCCOc1ccccc1C1C(C(=O)OCCc2ccccc2)=C(C)NC2=C1C(=O)CCC2 (centres undefined),-1,0,0,-7,/,/,
O=C(CN1CCC(Cn2cnc3ccccc32)CC1)Nc1cccc(F)c1,3,54*,0,2,6,8,
O=[N+]([O-])c1ccc(Nc2nc(Cl)nc(NCc3ccco3)n2)cc1,0,-1,0,6,/,/,
COc1ccc(CCNCC(=O)Nc2ccccc2N2CCOCC2)cc1,1,60*,0,-6,10,12,
COc1cccc(CN2CCN(Cc3cccc4ccccc34)CC2)c1OC,-1,82*,0,-2,18,22,
CCOc1ccc(OCC(=O)Nc2cccc(C(=O)O)c2)cc1,5,1,0,4,/,/,
CC(C)N(CCNc1nc(Nc2ccncc2)nc2c1ncn2-c1ccsc1)C(C)C,-1,-2,0,2,/,/,
COc1ccccc1/C=N/NC(=O)c1[nH]c(C)c(C(=O)N/N=C/c2ccccc2OC)c1C,0,-2,0,1,/,/,
Cc1nn(-c2ccccc2)c2sc(C(=O)Nc3ccc(I)cc3)cc12,0,0,0,2,/,/,
c1ccc(-c2ccccc2OCCCN2CCOCC2)cc1,-1,91*,0,3,20,20,
CCOC(=O)C(C#N)=C(c1ccccc1)c1ccccc1,0,-8,0,5,/,/,
CCOc1cccc(C2c3c(oc4ccccc4c3=O)C(=O)N2CCCN2CCOCC2)c1 (centres undefined),0,-27,0,-28,/,/,
COc1ccc(-c2cc3nc(C)c(CCC(=O)N4CCCC4)c(C)n3n2)c(OC)c1,1,-4,0,6,/,/,
Cc1cccc(CN2CCN(C3CCC(C)CC3)CC2)c1 (centres undefined),1,55*,0,-15,28*,18,AS interf DR=>5.5

# Compound activity: PubChem, The Scripps Research Institute Molecular Screening Center
